PubChem BioAssay AID1159580 (chemical genetic matrix, 2015)
“And” between values parts separate entries of the source, which are not always exact repeats. Equal entries are not always repeated. In all, about 5,500 compounds went through this assay and about 2,000 (36%) were called active. Another 18% or so got no clear call; they are omitted. Cut-off read from the data, not from the text of the source: active = normalized growth mostly below about 0.91 (no sharp cut-off); inconclusive = no clear call, values can overlap the other calls; inactive = mostly above about 0.92. The list shows a part of the results.

Experiment: chemical genetic growth profiling, strain panel (AID 1159580);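 note: tested at 20 µM; growth read once vehicle control cultures reached saturation at 30 °C; 1 = growth at the plate median or of vehicle wells; lower values mean less growth of the strain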
Conditions: S. cerevisiae deletion strains, growth OD

Measured: normalized growth

O=c1cc(-c2ccccc2)oc2cc(O)c(O)c(O)c12
active: locus YAL013W, strain DEP1, active compounds read low 0.367 | locus YAL021C, strain ccr4, active compounds read low 0.0818 | locus YAL026C, strain drs2, active compounds read low 0.198 | locus YAL030W, strain snc1, active compounds read low 0.562 | locus YBL061C, strain skt5, active compounds read low 0.449 | locus YBR009C, strain hhf1, active compounds read low 0.535 | locus YBR023C, strain chs3, active compounds read low 0.279 | locus YBR171W, strain sec66, active compounds read low 0.386 | locus YBR229C, strain ROT2, active compounds read low 0.458 | locus YBR231C, strain swc5, active compounds read low 0.29 | locus YBR279W, strain paf1, active compounds read low 0.574 | locus YCL011C, strain gbp2, active compounds read low 0.565 | locus YCL016C, strain dcc1, active compounds read low 0.683 | locus YCL029C, strain bik1, active compounds read low 0.174 | locus YCL069W, strain vba3, active compounds read low 0.608 | locus YCR088W, strain abp1, active compounds read low 0.604 | locus YDL005C, strain med2, active compounds read low 0.636 | locus YDL035C, strain GPR1, active compounds read low 0.402 | locus YDL040C, strain nat1, active compounds read low 0.612 | locus YDL074C, strain BRE1, active compounds read low 0.219 | locus YDL101C, strain DUN1, active compounds read low 0.115 | locus YDL134C, strain PPH21, active compounds read low 0.586 | locus YDL185W, strain tfp1, active compounds read low 0.549 | locus YDL192W, strain arf1, active compounds read low 0.512 | locus YDR001C, strain nth1, active compounds read low 0.721 | locus YDR069C, strain doa4, active compounds read low 0.127 | locus YDR101C, strain arx1, active compounds read low 0.176 | locus YDR137W, strain rgp1, active compounds read low 0.161 | locus YDR150W, strain NUM1, active compounds read low 0.591 | locus YDR159W, strain sac3, active compounds read low 0.148 | locus YDR162C, strain NBP2, active compounds read low 0.224 | locus YDR195W, strain ref2 0.327 | locus YDR297W, strain sur2, active compounds read low 0.445 | locus YDR318W, strain mcm21, active compounds read low 0.589 | locus YDR334W, strain swr1, active compounds read low 0.351 | locus YDR335W, strain msn5, active compounds read low 0.138 | locus YDR388W, active compounds read low 0.555 | locus YDR392W, strain spt3, active compounds read low 0.562 | locus YDR502C, strain sam2, active compounds read low 0.214 | locus YEL003W, strain gim4, active compounds read low 0.291 | locus YEL037C, strain rad23, active compounds read low 0.407 | locus YEL061C, strain CIN8 (second series), active compounds read low 0.695 | locus YEL061C, strain CIN8, active compounds read low 0.496 | locus YER015W, strain faa2, active compounds read low 0.287 | locus YER016W, strain bim1, active compounds read low 0.736 | locus YER110C, active compounds read low 0.851 | locus YER111C, strain swi4, active compounds read low 0.113 | locus YER155C, strain BEM2 (second series), active compounds read low 0.338 | locus YER155C, strain BEM2, active compounds read low 0.449 | locus YER167W, strain BCK2, active compounds read low 0.573 | locus YFR010W, strain ubp6, active compounds read low 0.218 | locus YGL078C, strain dbp3, active compounds read low 0.84 | locus YGL086W, strain mad1, active compounds read low 0.636 | locus YGL167C, strain pmr1, active compounds read low 0.396 | locus YGL173C, strain kem1, active compounds read low 0.23 | locus YGL227W, strain vid30, active compounds read low 0.677 | locus YGL240W, strain doc1, active compounds read low 0.657 | locus YGL248W, strain PDE1, active compounds read low 0.561 | locus YGL253W, strain hxk2, active compounds read low 0.485 | locus YGR078C, strain PAC10, active compounds read low 0.536 | locus YGR135W, strain pre9, active compounds read low 0.443 | locus YGR229C, strain SMI1, active compounds read low 0.107 | locus YGR252W, strain gcn5, active compounds read low 0.576 | locus YHR013C, strain ard1, active compounds read low 0.504 | locus YHR027C, strain rpn1, active compounds read low 0.295 | locus YHR030C, strain SLT2, active compounds read low 0.304 and 0.677 | locus YHR079C, strain IRE1 (second series), active compounds read low 0.139 | locus YHR079C, strain IRE1, active compounds read low 0.612 | locus YHR094C, strain hxt1, active compounds read low 0.699 | locus YHR129C, strain ARP1, active compounds read low 0.531 | locus YHR142W, strain chs7, active compounds read low 0.285 | locus YHR200W, strain rpn10, active compounds read low 0.604 | locus YIL066C, strain RNR3, active compounds read low 0.425 | locus YIL073C, strain SPO22, active compounds read low 0.381 | locus YIL125W, strain kgd1, active compounds read low 0.808 | locus YIR030C, strain dcg1, active compounds read low 0.359 | locus YJL092W, strain hpr5, active compounds read low 0.531 | locus YJL095W, strain BCK1 (second series), active compounds read low 0.218 | locus YJL095W, strain BCK1, active compounds read low 0.0738 and 0.684 | locus YJL115W, strain asf1, active compounds read low 0.648 | locus YJL129C, strain trk1, active compounds read low 0.312 | locus YJL134W, strain LCB3, active compounds read low 0.588 | locus YJL154C, strain vps35, active compounds read low 0.68 | locus YJL164C, strain tpk1, active compounds read low 0.347 | locus YJL166W, strain qcr8, active compounds read low 0.437 | locus YJL168C, strain set2, active compounds read low 0.808 | locus YJL187C, strain SWE1 (second series), active compounds read low 0.106 | locus YJR043C, strain POL32, active compounds read low 0.288 | locus YJR066W, strain TOR1, active compounds read low 0.68 | locus YJR075W, strain HOC1, active compounds read low 0.558
inactive: locus YBR021W, strain FUR4, active compounds read low 0.885
